Test results published in PubChem BioAssay (NCI).
About 83,000 compounds went through this panel and 20% of them were active in at least one assay; those are over-represented in the sample as a whole.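 Results are percent growth after 48 hours of single-concentration exposure. 100 means growth as in untreated cells, lower positive values show inhibition; negative values down to -100 show cell death.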 A number with no mark means an inactive call. The source made the active and inactive calls. The calls were made as follows: active = growth percent below 10; inactive = the rest.

Tests used:
Assay in all cases: NCI-60 one-dose screen, 48 h (100 = growth as untreated, 0 = no growth, -100 = all killed)
[1] = test system: DU-145 prostate; conditions: 10 µM unless noted
[2] = test system: K-562 leukemia; conditions: 10 µM unless noted
[3] = test system: MALME-3M melanoma; conditions: 10 µM unless noted
[4] = test system: MDA-MB-231 breast; conditions: 10 µM unless noted
[5] = test system: RXF 393 renal; conditions: 10 µM unless noted
[6] = test system: SF-268 CNS; conditions: 10 µM unless noted
[7] = test system: SF-295 CNS; conditions: 10 µM unless noted
[8] = test system: SF-539 CNS; conditions: 10 µM unless noted
[9] = test system: UACC-257 melanoma; conditions: 10 µM
[10] = test system: M14 melanoma; conditions: 10 µM unless noted
[11] = test system: HCT-15 colon; conditions: 10 µM unless noted
[12] = test system: HT29 colon; conditions: 10 µM unless noted
[13] = test system: SNB-75 CNS; conditions: 10 µM unless noted
[14] = test system: SNB-19 CNS; conditions: 10 µM unless noted
[15] = test system: U251 CNS; conditions: 10 µM unless noted
[16] = test system: SK-MEL-5 melanoma; conditions: 10 µM unless noted
[17] = test system: UACC-62 melanoma; conditions: 10 µM unless noted
[18] = test system: LOX IMVI melanoma; conditions: 10 µM unless noted
[19] = test system: SK-MEL-28 melanoma; conditions: 10 µM unless noted
[20] = test system: PC-3 prostate; conditions: 10 µM unless noted

Structure (SMILES)	growth [1]	growth [2]	growth [3]	growth [4]	growth [5]	growth [6]	growth [7]	growth [8]	growth [9]	growth [10]	growth [11]	growth [12]	growth [13]	growth [14]	growth [15]	growth [16]	growth [17]	growth [18]	growth [19]	growth [20]
O=C(NCCNc1cc(-c2cn(-c3ccccc3)nc2-c2cccc(O)c2)ccn1)Nc1ccc(Cl)c(C(F)(F)F)c1	94.6%	35.5%	83%	36%	15.3%	48.6%	7.84% (active)	40.2%	89.6%	48.3%	2.46% (active)	34.8%	42.8%	46.8%	42.8%	65.9%	77%	0.724% (active)	42.1%	
CCN1C(=O)N(CC)C2C1NN=C1SC(c3ccccc3)=CC(=O)N12 (configuration not stated)	26%	11.7%	46.7%	38.8%	-11.1% (active)	62.4%	11.1%	-8.38% (active)	63.6%	5.39% (active)	19.2%	-8.74% (active)	14%	31.8%	14.5%	38.2%	19.4%	40.1%	59.5%	
CCOC(=O)c1nn(-c2ccccc2)c(=O)c2c(N)c(C#N)c(-c3cccs3)cc12	88.3%	87.5%	88.4%	76.5%	59.9%	85.5%	64.4%	57.2%	93.5%	94.4%	87.6%	61.9%		70.5%	77.3%	96.4%	85.8%	73%	99.9%	79.9%
CCOC(=O)Nc1cccc(-n2cnc3cc(-c4ccc(O)cc4)ccc32)c1	19.7%	7.15% (active)	77.7%	33.7%	-12.8% (active)	38.9%	14.6%	4.17% (active)	83.6%	29.6%	9.71% (active)	5.49% (active)	3.54% (active)	27.1%	19.1%	9.15% (active)		41.2%	63.8%	29.9%
COc1ccc(-c2nc3cc(Cl)c(Cl)cc3n2CC(=O)N=Nc2c(O)[nH]c3ccc(Cl)cc23)cc1	-10.9% (active)	32.1%	-10.1% (active)	29.8%	-48.2% (active)	51.8%	4.56% (active)	36%	71.9%	11.9%	5.04% (active)	25%		36.1%	17.1%	38.3%	38.6%	-58.1% (active)	-21.5% (active)	37.6%
CN1CCN(Cc2ccc(NC(=O)c3cncc(C#Cc4cnc5ccc(NC6CCOCC6)nn45)c3)cc2C(F)(F)F)CC1	-95.2% (active)	-12.8% (active)	-86.5% (active)	-71.9% (active)	-93.8% (active)	-47.5% (active)	-85.2% (active)	-92.1% (active)	-13.9% (active)	-97.2% (active)	-48.4% (active)	0.122% (active)		-7.17% (active)	-96.7% (active)	-97.7% (active)	-61.8% (active)	-83.8% (active)	-74.6% (active)	-15.5% (active)
CCCCCCCCNC(=O)c1ccc(Cn2c(CCCC)nc3c(N)nc4ccccc4c32)cc1	27.7%	-59.9% (active)	-82.9% (active)	-71.6% (active)	23.3%	53.7%	-80.8% (active)	-87.1% (active)	-70.3% (active)	-80.4% (active)	-55.8% (active)	-23% (active)		14.9%	-59% (active)	-96.8% (active)	23.4%	-86.3% (active)	-94% (active)	41.5%
O=C(NCCCCCCNC(=O)c1c2c(nc3ccccc13)-c1cccnc1SC2)c1c2c(nc3ccccc13)-c1cccnc1SC2	104%	73.4%	-16.5% (active)	59.3%	73.4%	77.7%	94.7%	86.8%	17.1%	30.8%	74.8%	53.7%		66.5%	77.6%	84.3%	12.2%	78.6%	27.7%	81%
